In PMC7862700, “An all-to-all approach to the identification of sequence-specific readers for epigenetic DNA modifications on cytosine”:

Key:
Experiment in all cases: DAPPL (digital affinity profiling via proximity ligation, sequencing); 10 mM Tris-HCl pH 7.5, 50 mM NaCl, 1 mM DTT, 4% glycerol, room temperature, 30 min; GST-TFs on glutathione beads, 16-mer random dsDNA library, 0.1% formaldehyde crosslink after washing; high values mean tight binding
HSF1 = HSF1 (Homo sapiens, UniProt Q00613 1-529); conditions: protein: recombinant; tags: N-terminal GST; chain copies: 3; dsDNA, one strand shown
Sequence of HSF1 (Q00613 whole entry, the tested form may be a part): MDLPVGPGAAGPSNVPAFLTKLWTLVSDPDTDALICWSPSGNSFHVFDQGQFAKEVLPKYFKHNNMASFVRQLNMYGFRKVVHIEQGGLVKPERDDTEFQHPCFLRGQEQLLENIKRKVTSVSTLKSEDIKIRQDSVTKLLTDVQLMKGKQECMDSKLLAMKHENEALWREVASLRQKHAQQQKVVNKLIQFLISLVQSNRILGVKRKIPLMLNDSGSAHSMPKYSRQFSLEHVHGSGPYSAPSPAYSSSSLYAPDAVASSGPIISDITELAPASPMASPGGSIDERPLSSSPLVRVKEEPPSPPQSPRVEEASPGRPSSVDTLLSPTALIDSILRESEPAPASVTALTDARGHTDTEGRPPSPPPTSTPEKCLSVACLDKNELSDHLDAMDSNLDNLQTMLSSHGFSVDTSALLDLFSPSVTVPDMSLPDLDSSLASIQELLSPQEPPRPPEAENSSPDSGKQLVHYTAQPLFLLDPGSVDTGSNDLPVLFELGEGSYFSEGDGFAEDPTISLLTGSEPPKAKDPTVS
Method in brief: (§1)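 Binding signal is each hexamer's read frequency for a factor divided by its frequency in the tag-only sample. The factors were GST-fused human transcription factors from yeast, captured on glutathione beads, DNA-barcoded and pooled with that sample. Pools were incubated with 200 nmole of a random double-stranded 16-mer DNA library in Tris/NaCl/DTT/glycerol buffer at room temperature for 30 min, then washed, crosslinked with 0.1% formaldehyde, proximity-ligated with BsaI/T4 ligase (1 h, 37 °C), PCR-amplified and sequenced on an Illumina NextSeq500.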

SPIC = molecular target: T1, SPIC (Homo sapiens, UniProt Q8N5J4 1-248); conditions: protein: recombinant; tags: N-terminal GST; dsDNA, one strand shown
T1 sequence: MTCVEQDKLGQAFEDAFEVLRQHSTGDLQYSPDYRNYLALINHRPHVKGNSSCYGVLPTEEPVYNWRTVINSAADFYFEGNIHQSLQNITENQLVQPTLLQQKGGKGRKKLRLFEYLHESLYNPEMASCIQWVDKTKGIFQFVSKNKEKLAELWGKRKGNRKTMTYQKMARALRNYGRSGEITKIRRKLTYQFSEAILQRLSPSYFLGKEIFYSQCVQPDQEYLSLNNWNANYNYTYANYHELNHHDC
Method in brief: as §1

ELK4 = molecular target: T2, ELK4 (Homo sapiens, UniProt P28324-2 1-405); conditions: protein: recombinant; tags: N-terminal GST; dsDNA, one strand shown
T2 sequence: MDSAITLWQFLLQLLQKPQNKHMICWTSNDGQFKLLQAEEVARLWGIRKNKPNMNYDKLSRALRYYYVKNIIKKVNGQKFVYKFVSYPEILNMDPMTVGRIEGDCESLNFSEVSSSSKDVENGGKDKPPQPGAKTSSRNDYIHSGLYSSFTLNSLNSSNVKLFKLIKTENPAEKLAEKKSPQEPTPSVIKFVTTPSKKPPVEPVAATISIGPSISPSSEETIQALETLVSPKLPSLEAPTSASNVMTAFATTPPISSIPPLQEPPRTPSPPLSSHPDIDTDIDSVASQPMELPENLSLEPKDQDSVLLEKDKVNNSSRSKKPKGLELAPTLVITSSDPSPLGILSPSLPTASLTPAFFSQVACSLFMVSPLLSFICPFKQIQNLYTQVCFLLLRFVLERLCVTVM
Method in brief: as §1

ELF3 = molecular target: T3, ELF3 (Homo sapiens, UniProt P78545 1-371); conditions: protein: recombinant; tags: N-terminal GST; dsDNA, one strand shown
T3 sequence: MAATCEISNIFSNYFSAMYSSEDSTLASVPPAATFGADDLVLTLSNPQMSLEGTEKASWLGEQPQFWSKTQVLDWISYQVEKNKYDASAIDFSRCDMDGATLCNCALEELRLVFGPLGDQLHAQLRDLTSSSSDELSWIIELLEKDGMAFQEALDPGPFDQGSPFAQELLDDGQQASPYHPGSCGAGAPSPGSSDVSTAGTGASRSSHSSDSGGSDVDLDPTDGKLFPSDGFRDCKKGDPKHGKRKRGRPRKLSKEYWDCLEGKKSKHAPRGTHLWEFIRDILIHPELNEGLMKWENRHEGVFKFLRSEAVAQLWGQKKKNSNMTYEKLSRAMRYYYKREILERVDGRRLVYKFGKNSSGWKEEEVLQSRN
Method in brief: as §1

CRX = CRX (Homo sapiens, UniProt O43186 1-299); conditions: protein: recombinant; tags: N-terminal GST; dsDNA, one strand shown
Sequence of CRX (O43186 whole entry): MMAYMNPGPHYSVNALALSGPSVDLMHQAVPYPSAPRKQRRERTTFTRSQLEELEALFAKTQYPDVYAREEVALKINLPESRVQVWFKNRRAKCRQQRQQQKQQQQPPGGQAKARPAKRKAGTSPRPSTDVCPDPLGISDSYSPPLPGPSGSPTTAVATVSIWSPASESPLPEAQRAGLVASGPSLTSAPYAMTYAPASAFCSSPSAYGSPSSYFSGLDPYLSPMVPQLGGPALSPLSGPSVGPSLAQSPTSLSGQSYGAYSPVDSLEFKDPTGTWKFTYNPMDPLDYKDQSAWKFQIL
Method in brief: as §1

ERF = molecular target: T4, ERF (Homo sapiens, UniProt P50548 1-548); conditions: protein: recombinant; tags: N-terminal GST; dsDNA, one strand shown
T4 sequence: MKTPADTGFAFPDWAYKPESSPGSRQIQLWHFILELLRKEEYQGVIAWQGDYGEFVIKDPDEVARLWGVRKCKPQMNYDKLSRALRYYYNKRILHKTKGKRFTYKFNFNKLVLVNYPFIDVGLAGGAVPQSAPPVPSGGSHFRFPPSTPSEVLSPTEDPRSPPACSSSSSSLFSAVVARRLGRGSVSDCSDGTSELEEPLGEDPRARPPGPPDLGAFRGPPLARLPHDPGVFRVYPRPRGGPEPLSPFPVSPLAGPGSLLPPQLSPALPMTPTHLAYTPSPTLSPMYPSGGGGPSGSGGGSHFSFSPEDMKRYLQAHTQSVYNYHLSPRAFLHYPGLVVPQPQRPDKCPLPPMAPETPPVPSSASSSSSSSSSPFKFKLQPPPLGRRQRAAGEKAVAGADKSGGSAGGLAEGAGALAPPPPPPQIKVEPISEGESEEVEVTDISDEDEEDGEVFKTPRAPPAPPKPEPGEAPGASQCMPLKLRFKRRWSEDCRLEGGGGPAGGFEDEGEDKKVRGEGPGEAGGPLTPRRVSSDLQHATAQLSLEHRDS
Method in brief: as §1

ETV3L = molecular target: T5, ETV3L (Homo sapiens, UniProt Q6ZN32 1-361); conditions: protein: recombinant; tags: N-terminal GST; dsDNA, one strand shown
T5 sequence: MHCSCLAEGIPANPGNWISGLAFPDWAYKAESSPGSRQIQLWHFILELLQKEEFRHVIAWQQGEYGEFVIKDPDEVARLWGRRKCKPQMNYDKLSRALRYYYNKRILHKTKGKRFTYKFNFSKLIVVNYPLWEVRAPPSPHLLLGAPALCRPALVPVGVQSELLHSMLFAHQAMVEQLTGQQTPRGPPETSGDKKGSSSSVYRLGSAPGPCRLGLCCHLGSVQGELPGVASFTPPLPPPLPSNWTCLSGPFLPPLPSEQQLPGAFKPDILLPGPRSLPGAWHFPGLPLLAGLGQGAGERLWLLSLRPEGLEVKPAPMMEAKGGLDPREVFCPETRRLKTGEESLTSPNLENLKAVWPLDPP
Method in brief: as §1

ETS2 = molecular target: T6, ETS2 (Homo sapiens, UniProt P15036 1-469); conditions: protein: recombinant; tags: N-terminal GST; dsDNA, one strand shown
T6 sequence: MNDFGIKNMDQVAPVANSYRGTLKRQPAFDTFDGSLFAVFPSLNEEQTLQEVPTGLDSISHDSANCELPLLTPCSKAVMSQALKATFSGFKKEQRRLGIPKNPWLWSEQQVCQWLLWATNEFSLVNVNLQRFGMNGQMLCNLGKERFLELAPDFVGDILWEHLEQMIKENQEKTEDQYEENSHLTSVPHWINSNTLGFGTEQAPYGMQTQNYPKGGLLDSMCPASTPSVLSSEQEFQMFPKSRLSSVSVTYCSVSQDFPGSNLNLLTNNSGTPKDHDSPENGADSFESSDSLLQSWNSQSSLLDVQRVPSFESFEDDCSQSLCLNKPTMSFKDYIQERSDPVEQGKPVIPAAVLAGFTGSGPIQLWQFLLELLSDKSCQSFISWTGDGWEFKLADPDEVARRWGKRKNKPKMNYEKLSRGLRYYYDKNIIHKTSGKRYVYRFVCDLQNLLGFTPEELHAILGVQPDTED
Method in brief: as §1

SPDEF = molecular target: T7, SPDEF (Homo sapiens, UniProt O95238 1-335); conditions: protein: recombinant; tags: N-terminal GST; dsDNA, one strand shown
T7 sequence: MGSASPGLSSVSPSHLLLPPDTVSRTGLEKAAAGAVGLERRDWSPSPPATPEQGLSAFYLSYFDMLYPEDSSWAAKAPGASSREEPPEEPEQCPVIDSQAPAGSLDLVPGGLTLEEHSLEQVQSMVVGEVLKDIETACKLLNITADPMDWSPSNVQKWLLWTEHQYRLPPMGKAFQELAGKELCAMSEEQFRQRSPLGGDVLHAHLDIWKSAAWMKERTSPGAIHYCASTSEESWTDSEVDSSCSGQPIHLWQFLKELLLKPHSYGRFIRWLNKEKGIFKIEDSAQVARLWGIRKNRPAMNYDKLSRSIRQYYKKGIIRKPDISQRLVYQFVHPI
Method in brief: as §1

SPI1 = SPI1 (Homo sapiens, UniProt P17947 1-270); conditions: protein: recombinant; tags: N-terminal GST; dsDNA, one strand shown
Method in brief: as §1

ETV3 = molecular target: T8, ETV3 (Homo sapiens, UniProt P41162-2 1-143); conditions: protein: recombinant; tags: N-terminal GST; dsDNA, one strand shown
T8 sequence: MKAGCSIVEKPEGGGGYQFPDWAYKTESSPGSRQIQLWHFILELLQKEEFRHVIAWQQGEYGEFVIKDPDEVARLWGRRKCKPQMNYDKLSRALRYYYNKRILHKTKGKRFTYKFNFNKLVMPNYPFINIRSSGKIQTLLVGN
Method in brief: as §1

Sequence: TGTAGA
- binding signal (HSF1): 1.12 fold enrichment (6-mer frequency, TF over GST control)
- binding signal (SPIC): 1.1 fold enrichment (6-mer frequency, TF over GST control)

Sequence: GTAGAT
- binding signal (HSF1): 1 fold enrichment (6-mer frequency, TF over GST control)
- binding signal (SPIC): 1.16 fold enrichment (6-mer frequency, TF over GST control)
- binding signal (ELK4): 1.01 fold enrichment (6-mer frequency, TF over GST control)
- binding signal (ELF3): 1.01 fold enrichment (6-mer frequency, TF over GST control)
- binding signal (CRX): 1.07 fold enrichment (6-mer frequency, TF over GST control)
- binding signal (ERF): 1.06 fold enrichment (6-mer frequency, TF over GST control)
- binding signal (ETV3L): 1.09 fold enrichment (6-mer frequency, TF over GST control)
- binding signal (ETS2): 1.02 fold enrichment (6-mer frequency, TF over GST control)
- binding signal (SPDEF): 1.04 fold enrichment (6-mer frequency, TF over GST control)

Sequence: GTGGAA
- binding signal (SPI1): 1.15 fold enrichment (6-mer frequency, TF over GST control)
- binding signal (HSF1): 1.23 fold enrichment (6-mer frequency, TF over GST control)
- binding signal (SPIC): 1.02 fold enrichment (6-mer frequency, TF over GST control)
- binding signal (ELK4): 1.06 fold enrichment (6-mer frequency, TF over GST control)
- binding signal (ETV3): 1.02 fold enrichment (6-mer frequency, TF over GST control)
